# Results as given in PubChem BioAssay (NCATS).
# Records with an inconclusive call do not appear. A call without a number means that no potency is given here. A number with no mark means an inactive call. Activity calls are given as the source filed them. Calls come from the whole dose curve; as a rule, active = well fitted cell-killing curve with a large enough effect; inconclusive = small, poorly fitted or top-dose-only effect, or effect the other way; inactive = no such curve, though single readings can be large or run the other way.
# Columns and labels:
# [1] = Quantitative High-Throughput drug screen in 47 multiple myeloma cell lines against the NCATS MIPE library collection: FR4_PLB cell viability assay (AID 1918924; note: nearly all actives have a fitted effect of over 35% in size); conditions: FR4_PLB myeloma cells viability, CellTiter-Glo ATP, 48 h; series mostly up to 45.8 µM
# Method in brief: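 Viability readout: CellTiter-Glo luminescence following 5 min room-temperature incubation with reagent. Prior exposure: 48 h, 37C, humidified 5% CO2, 500 cells per well.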
# [2] = Quantitative High-Throughput drug screen in 47 multiple myeloma cell lines against the NCATS MIPE library collection: EJM_DSMZ cell viability assay (AID 1918926; note: nearly all actives have a fitted effect of over 30% in size); conditions: EJM myeloma cell viability, CellTiter-Glo ATP, 48 h; series mostly up to 45.8 µM
# Method in brief: (§1)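 Approved and investigational drugs from MIPE 4.0 were added by pin tool to 500 cells per well. After 48 hours at 37C, ATP-based CellTiter-Glo luminescence indicated remaining viability.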
# [3] = Quantitative High-Throughput drug screen in 47 multiple myeloma cell lines against the NCATS MIPE library collection: AMO1_DSMZ cell viability assay (AID 1918927; note: nearly all actives have a fitted effect of over 30% in size); conditions: AMO1 myeloma cells viability, CellTiter-Glo ATP luminescence, 48 h; series mostly up to 45.8 µM
# Method in brief: as §1
# [4] = Quantitative High-Throughput drug screen in 47 multiple myeloma cell lines against the NCATS MIPE library collection: Delta47_JCRB cell viability assay (AID 1918925; note: nearly all actives have a fitted effect of over 45% in size); conditions: Delta47 myeloma viability, CellTiter-Glo ATP, 48 h; series mostly up to 45.8 µM
# Method in brief: as §1
# [5] = Quantitative High-Throughput drug screen in 47 multiple myeloma cell lines against the NCATS MIPE library collection: ARP1_JJKsccF8 cell viability assay (AID 1918928; note: nearly all actives have a fitted effect of over 40% in size); conditions: ARP1 myeloma cells viability, CellTiter-Glo ATP, 48 h; series mostly up to 45.8 µM
# Method in brief: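 Here, 48 h treatment with MIPE 4.0 agents at 37 °C preceded an ATP luminescence read. Plating density was 500 cells per well.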
# Potency is the fitted concentration of half-maximal effect.
structure (smiles),measurement,setting,value
Cc1onc(-c2ccccc2)c1C(=O)N[C@@H]1C(=O)N2[C@@H](C(=O)O)C(C)(C)S[C@@H]12,Potency,[1],inactive
same,Potency,[2],inactive
same,Potency,[3],inactive
C=CC1=C(C(=O)O)N2C(=O)[C@@H](NC(=O)C(=NO)c3csc(N)n3)[C@H]2SC1,Potency,[1],inactive
same,Potency,[4],inactive
same,Potency,[5],inactive
CON=C(C(=O)N[C@@H]1C(=O)N2C(C(=O)O)=C(Cn3ccc(=N)n3CCO)CS[C@H]12)c1csc(N)n1,Potency,[1],inactive
same,Potency,[2],inactive
same,Potency,[3],inactive
CCCNC(=O)[C@H]1O[C@H]1C(=O)N[C@H](C(=O)N1CCC[C@@H]1C(=O)OC)C(C)CC (some centres not stated),Potency,[1],8.33 µM (active)
same,Potency,[2],5.9 µM (active)
same,Potency,[5],8.33 µM (active)
C[C@H]1O[C@H](O[C@H]2[C@H](O)[C@@H](O)[C@@H](O[C@H]3[C@H](O)[C@@H](O)C(O)O[C@H]3CO)O[C@H]2CO)[C@H](O)[C@@H](O)[C@H]1N[C@H]1C=C(CO)[C@@H](O)[C@H](O)[C@@H]1O (some centres not stated),Potency,[1],inactive
same,Potency,[2],inactive
same,Potency,[5],inactive
CC(C)(C)[N+]([O-])=Cc1ccc(S(=O)(=O)O)cc1S(=O)(=O)O,Potency,[1],inactive
same,Potency,[2],inactive
same,Potency,[3],inactive
same,Potency,[5],inactive
CN1[C@H]2CC(OC(=O)[C@@H](CO)c3ccccc3)C[C@H]1[C@H]1O[C@H]12 (some centres not stated),Potency,[1],inactive
same,Potency,[2],inactive
same,Potency,[3],inactive
Cc1ccc(O)c(C(CCN(C(C)C)C(C)C)c2ccccc2)c1 (configuration not stated),Potency,[1],inactive
same,Potency,[2],0.0017 µM (active)
same,Potency,[3],inactive
same,Potency,[5],inactive
O=C(NNC(=O)c1ccc(CNS(=O)(=O)c2ccc(F)c(Cl)c2)cc1)c1ccccc1,Potency,[1],inactive
same,Potency,[2],inactive
same,Potency,[3],inactive
same,Potency,[5],inactive
COc1cc([C@@H]2c3cc4c(cc3[C@@H](O[C@@H]3O[C@@H]5CO[C@@H](c6cccs6)O[C@@H]5[C@H](O)[C@@H]3O)[C@H]3COC(=O)[C@H]23)OCO4)cc(OC)c1O,Potency,[1],16.6 µM (active)
same,Potency,[2],2.35 µM (active)
same,Potency,[3],0.59 µM (active)
same,Potency,[5],0.209 µM (active)
C=CCNC1=C2C[C@@H](C)C[C@H](OC)[C@@H](O)[C@@H](C)C=C(C)[C@H](OC(N)=O)[C@@H](OC)C=CC=C(C)C(=O)NC(=CC1=O)C2=O,Potency,[1],0.662 µM (active)
same,Potency,[2],4.18 µM (active)
same,Potency,[5],0.148 µM (active)
CN(C)CC[C@H](c1ccc(Cl)cc1)c1ccccn1,Potency,[1],inactive
same,Potency,[4],inactive
same,Potency,[5],inactive
CC(C)(O)Cn1c(NC(=O)c2ccc(-c3cn[nH]c3)s2)nc2cc(CN3CCOCC3)ccc21,Potency,[1],0.743 µM (active)
same,Potency,[2],1.05 µM (active)
same,Potency,[5],1.18 µM (active)
CC(C)(C)[C@H](NC(=O)c1ccc(N)c(Cl)c1)C(=O)N1CCC[C@@H]1C(=O)N[C@H](C#N)CC(=O)O,viability (% of DMSO control),[1],107% [at 3.51 µM]
same,viability,[5],111% [at 3.51 µM]
C=CC(=O)Nc1cc(NC(=O)c2ccc(C)c(NC(=O)c3ccno3)c2)cc(C(F)(F)F)c1,Potency,[1],26.4 µM (active)
same,Potency,[2],16.6 µM (active)
same,Potency,[5],16.6 µM (active)
CCC(C=C[C@@H]1OC(=O)C=C[C@H]1C)=C[C@H](C)CC=CC(C)=C[C@@H](C)C(=O)[C@@H](C)[C@H](O)[C@@H](C)CC(C)=CC(=O)O,Potency,[1],0.0311 µM (active)
same,Potency,[2],0.0277 µM (active)
same,Potency,[3],0.0349 µM (active)
same,Potency,[5],0.0277 µM (active)
COc1cc(C)c(C=CC(C)=CC=CC(C)=CC(=O)O)c(C)c1C,Potency,[1],inactive
same,Potency,[3],inactive
same,Potency,[5],inactive
O=C(O)C(=O)Nc1cccc(C2=NN=N[N]2)c1,Potency,[4],inactive
same,Potency,[2],inactive
same,Potency,[3],inactive
same,Potency,[5],inactive
CC(=O)ON=C1C(c2c(O)[nH]c3cc(Br)ccc23)=Nc2ccccc21,Potency,[4],5.26 µM (active)
same,Potency,[2],11.8 µM (active)
CC(C)(O)CC[C@@H](O)[C@](C)(O)[C@H]1CC[C@@]2(O)C3=CC(=O)[C@@H]4C[C@@H](O)[C@@H](O)C[C@]4(C)[C@@H]3CC[C@]12C,Potency,[4],inactive
same,Potency,[3],inactive
same,Potency,[5],inactive
Nc1ncn([C@@H]2O[C@H](CO)[C@@H](O)[C@@H]2O)c(=O)n1,Potency,[4],3.32 µM (active)
same,Potency,[2],13.2 µM (active)
same,Potency,[3],1.48 µM (active)
C[C@H](NC(=O)C(C#N)=Cc1cccc(Br)n1)c1ccccc1,Potency,[2],1.66 µM (active)
same,Potency,[3],13.2 µM (active)
same,Potency,[5],5.9 µM (active)
CC[C@H]1OC(=O)[C@H](C)[C@@H](O[C@H]2C[C@@](C)(OC)[C@@H](O)[C@H](C)O2)[C@H](C)[C@@H](O[C@@H]2O[C@@H](C)C[C@H](N(C)C)[C@@H]2O)[C@](C)(O)C[C@@H](C)C(=O)[C@H](C)[C@@H](O)[C@]1(C)O,Potency,[2],inactive
same,Potency,[5],inactive
